Reference: the supplement of paper PMC10338343
± gives the standard deviation. In all, about 6,600 sequences were measured (“pre-steady-state target cleavage rate”: median about 0.07, highest 2% from about 0.72 on). This excerpt belongs to a sample that is enriched for the highest values.

What follows are sequences tested on MIWI (PIWIL1) piRISC loaded with Kctd7 piRNA (30 nt) (assay: pre-steady-state target cleavage rate (min^-1); MIWI and MILI are mouse PIWI proteins and EfPiwi is from a freshwater sponge; tags in brackets are library labels; higher = faster piRNA-guided slicing of the target). Conditions: guide: Kctd7 piRNA 5'p-UGUUAAUCUCUCAGAGAAGGUGACAGUGAU; auxiliary factor: 500 nM mouse GTSF1.
Experimental: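 Cleave-'n-Seq: a library of target RNAs (target site embedded in constant flanks, ACAGCATTCCGCGTTAGTGATATCCG... 5' flank; DNA-blocked outside the site) at 0.1 nM was incubated with 1 nM active mouse MILI or MIWI piRISC (synthetic 5'-monophosphorylated piRNA guide) with or without 500 nM mouse GTSF1 at 33 °C for 1 min to 16 h. Uncleaved targets were sequenced and normalised to non-target controls, and the pooled three trials were fitted to a burst-and-steady-state model to give the pre-steady-state cleavage rate (min^-1; k3 is constrained to at most 1e-4). Sequence is the target site only; target names encode pairing extent (gX:gY) and contiguous / 1-mismatch / 2-mismatch / bulge geometry. Fits with R² ≤ 0 are excluded.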

Sequence	pre-steady-state target cleavage rate
UAGACUGACACCUUCUCUGAGAGAUUAACA	0.62 ± 0.035
UAGUGUGUCAGCUUCUCUGAGAGAUUAACA	0.561 ± 0.032
AUCACUGUCACAUUCUCUGAGAGAUUAACA	0.799 ± 0.035
AUCACUGUCACCUUCUCUGAGAGAUUAAUCA	0.381 ± 0.04
AUCACUGUCACCUUCUCUGAGAGUUUAUCA	0.753 ± 0.19
UAGACACUCACCUUCUCUGAGAGAUUAUGA	0.141 ± 0.031
AACACUGUCACCUUCUCUGAGAGAUUAAGA	0.189 ± 0.026
UAGUGAGUCACCUUCUGUGAGAGAUUUUGA	0.012 ± 0.0055
UAGUGACUCACCUUCUCUCAGAGAUAAACA	0.0156 ± 0.0032
UAGUGACUCACCUUCUCUGAGAGGAUUAACA	0.172 ± 0.015
UAGACUGUCACCUUGCUCUGAGAGAUUAACA	0.358 ± 0.049
UAGACUGUCACCUUCUCUGAGAGAUUAACCA	0.648 ± 0.054
UAGUGAGUCAGCUUCUCUGAGAGAAUAACA	0.199 ± 0.032
UUCACUGUCAACUUCUCUGAGAGAUUAACA	0.668 ± 0.028
UACAGUGUCACCAUCUCUGAGAGAUUAACA	0.592 ± 0.036
UAGUCUGUCACCUUCUCUGAGUGAUUUACA	0.0221 ± 0.0058
UAGUCUGUCACCUCUCUCUGAGAGAUUAACA	0.481 ± 0.032
UUCACUGUGACCUUCUCUGAGAGAUUAUGA	0.119 ± 0.021
ACUCACUGUCACCUUCUCUGAGAGAUUAACA	0.781 ± 0.054
UAGACUGUCACCAUUCUCUGAGAGAUUAACA	0.792 ± 0.055
UACACUGUCACGUUCUCUGUGAGAUUAACA	0.233 ± 0.014
UUCAGUGUCACCUUCUCUGAGAGAUUUUGA	0.161 ± 0.043
UUCACUGUCUCCUUCUCUGAGAGAUUAUGA	0.122 ± 0.034
UAAACUGUCACCUUCUCUGAGAGAUUAACA	0.677 ± 0.03

Sequence	pre-steady-state target cleavage rate
UUCUCUGUCACCUUCUCUGAGAGUUUAACA	0.517 ± 0.07
AUGACUGUCACGUUCUCUGAGAGAUUAACA	0.755 ± 0.054
UAGACUGUCACCUUCUCUGAGAGAUUAACC [g2:g27:cont:t1C]	0.322 ± 0.03
UAGUGACAGUCCUUCCUCUGAGAGAUUAACA	0.27 ± 0.027
UAGUGUGACACCUUCUCUGAGAGAUUAUGA	0.0202 ± 0.0074
UAGUGUGUCACCUUCUCUGAGAGAGUAACA	0.394 ± 0.046
AUCACUGUCACGUUCUCUGAGAGAUUAACA	0.821 ± 0.043
UUCACUGUCACGUUCUCUCAGAGAUUAACA	0.0729 ± 0.0078
UACACUGUCACCUUCUCUGAGAGAUGUAACA	0.386 ± 0.051
UAGACUGUCACCUUCUCUGAGAGGAUUAACA	0.369 ± 0.036
UAGUGACACACCUUCUGUGAGAGAUUAUGA	0.015 ± 0.007
UUCACUGUCACCUCUCUCUGAGAGAUUAACA	0.289 ± 0.022
UUACACUGUCACCUUCUCUGAGAGAUUAACA	0.769 ± 0.044
UACACUCACACCUUCUCUGAGAGAUAUUGA	0.0241 ± 0.012
UAGACUGUCACGUUCUCUGAGAGAUUAACA	0.671 ± 0.042
UAGACUGUCACCUUCUCUGAGAGAUUAACA [g2:g27:cont:t1A]	0.805 ± 0.05
UUAACUGUCACCUUCUCUGAGAGAUUAACA	0.581 ± 0.022
UACACUGUCACCAUCUCUGAGAGAUUAACA	0.532 ± 0.044
UAGACUGUCACCUACUCUGAGAGUUUAACA	0.147 ± 0.023
UUCAGUGUCACCUUCUCUGAGAGAUAAACA	0.264 ± 0.033
UAGUGACACACCAACUCUGAGAGAUUAACA	0.0222 ± 0.0043
UAGACUGUCACCUCCUCUGAGAGAUUAACA	0.744 ± 0.035
AUCACGUCACCUUCUCUGAGAGAUUAACA	0.732 ± 0.041
UACACUGUCAGCUUCUCUGAGAGAUUAACA	0.655 ± 0.027

Sequence	pre-steady-state target cleavage rate
UACACUGUCACCUUGUCUGAGAGAUUAACA	0.355 ± 0.042
AUCUCUGUCACCUUCUCUGAGAGAUUAACA	0.713 ± 0.032
AAUCACUGUCACCUUCUCUGAGAGAUUAACA	0.81 ± 0.043
UACACUGUCACCUUCUCUGAGAGAUUAACC [g2:g28:cont:t1C]	0.391 ± 0.034
UACACUGGUCACCUUCUCUGAGAGAUUAACA	0.676 ± 0.038
UAGUGACUCACCUUCUCUGACUGAUUAACA	0.00516 ± 0.0026
UAGUGUGUCACGAACUCUGAGAGAUUAACA	0.0752 ± 0.0083
UAGACUGUCACCCUUCUCUGAGAGAUUAACA	0.517 ± 0.042
UUCACUGUCACCUUACUCUGAGAGAUUAACA	0.522 ± 0.026
UUCACUGUCACCUUUUCUGAGAGAUUAACA	0.679 ± 0.028
UAGACUGUCACCUUUCUGAGAGAUUAACA	0.5 ± 0.033
UAGACUGUCACCUUGUCUGAGAGAUUUACA	0.659 ± 0.12
UAGUGUGUCACGUUCUCUGAGAGAAUAACA	0.19 ± 0.037
AUCACUGUCACCUAGACUGAGAGAUUAAGA	0.0119 ± 0.0058
UAGUCUGUCACCUCCUCUGAGAGAUUAACA	0.726 ± 0.038
UUCACUGUACACCUUCUCUGAGAGAUUAACA	0.655 ± 0.033
UAGACUCUCACCUUCUCUGAGAGAUUAACA	0.431 ± 0.029
UAGUGACUCACCUUCUUUGAGAGAUUAACA	0.196 ± 0.021
AUCACUGUCACCUCUCUCUGAGAGAUUAACA	0.515 ± 0.031
AUCACUGUAACCUUCUCUGAGAGAUUAACA	0.651 ± 0.03
UAGACUGUCACCUUCUCUCUGAGAUUAACA	0.0118 ± 0.0026
AUAACUGUCACCUUCUCUGAGAGAUUAACA	0.675 ± 0.03
